# According to the supplement of paper PMC4466140:
# Experiments:
# Experiment in all cases: SPOT peptide array binding signal intensity (averaged, normalized) (arbitrary units (background-subtracted, floor 0; scale differs between SH3 domains)); higher = stronger binding of the SH3 domain to the peptide
# [1] = target: CaNbp2
# Outline: (§1)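 Peptides were synthetic 15-mers on cellulose membranes, with every cysteine replaced by serine. They were incubated overnight at 4°C with GST-SH3 domains from four yeast species at 10 μg/ml in TBS-based blocking buffer. Binding signal, the replicate-averaged normalized and background-subtracted spot intensity, is in arbitrary units that differ between domains.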
# [2] = target: CaRvs167
# Outline: as §1
# [3] = target: CaRvs167-3
# Outline: as §1
# [4] = target: CaSho1
# Outline: as §1
# [5] = target: CaSla1-D1-D2
# Outline: as §1
# [6] = target: CaSla1-D3
# Outline: as §1
# [7] = target: ScAbp1
# Outline: as §1
# [8] = target: ScBbc1
# Outline: as §1
# [9] = target: ScBem1-D1
# Outline: as §1
# [10] = target: ScBzz1-D1
# Outline: as §1
# [11] = target: ScBzz1-D2
# Outline: as §1
# [12] = target: ScCyk3
# Outline: as §1
# [13] = target: ScFus1
# Outline: as §1
# [14] = target: ScHof1
# Outline: as §1
# [15] = target: ScHse1
# Outline: as §1
# [16] = target: ScLsb1
# Outline: as §1
# [17] = target: ScLsb2
# Outline: as §1
# [18] = target: ScLsb3
# Outline: as §1
# [19] = target: ScLsb4
# Outline: as §1
# [20] = target: ScMyo3
# Outline: as §1
# [21] = target: ScMyo5
# Outline: as §1
# [22] = target: ScNbp2
# Outline: as §1
# [23] = target: ScPex13
# Outline: as §1
# [24] = target: ScRvs167
# Outline: as §1
# [25] = target: ScSho1
# Outline: as §1
# [26] = target: ScSla1-D1-D2
# Outline: as §1
# [27] = target: ScSla1-D3
# Outline: as §1
# [28] = target: SpAbp1-D1
# Outline: as §1
# [29] = target: SpBbc1
# Outline: as §1
# [30] = target: SpBzz1-D1
# Outline: as §1
# [31] = target: SpBzz1-D2
# Outline: as §1
# [32] = target: SpCyk3
# Outline: as §1
# [33] = target: SpHof1
# Outline: as §1
# [34] = target: SpHof1-2
# Outline: as §1
# [35] = target: SpHof1-3
# Outline: as §1
# [36] = target: SpHse1
# Outline: as §1
# [37] = target: SpLsb1
# Outline: as §1
# [38] = target: SpLsb4
# Outline: as §1
# [39] = target: SpMyo1
# Outline: as §1
# [40] = target: SpNbp2
# Outline: as §1
# [41] = target: SpPex13
# Outline: as §1
# [42] = target: SpRvs167
# Outline: as §1
# [43] = target: SpSla1-D1-D2
# Outline: as §1
# [44] = target: SpSla1-D3
# Outline: as §1
# [45] = target: AgAbp1
# Outline: as §1
# [46] = target: AgBbc1
# Outline: as §1
# [47] = target: AgBem1-D1
# Outline: as §1
# [48] = target: AgBzz1-D1
# Outline: as §1
# [49] = target: AgBzz1-D2
# Outline: as §1
# [50] = target: AgCyk3
# Outline: as §1
# [51] = target: AgFus1
# Outline: as §1
# [52] = target: AgHof1
# Outline: as §1
# [53] = target: AgHse1
# Outline: as §1
# [54] = target: AgLsb1
# Outline: as §1
# [55] = target: AgLsb4
# Outline: as §1
# [56] = target: AgMyo5
# Outline: as §1
# [57] = target: AgNbp2
# Outline: as §1
# [58] = target: AgRvs167
# Outline: as §1
# [59] = target: AgSho1
# Outline: as §1
# [60] = target: AgSla1-D1-D2
# Outline: as §1
# [61] = target: AgSla1-D3
# Outline: as §1
# [62] = target: CaAbp1-D1
# Outline: as §1
# [63] = target: CaAbp1-D2
# Outline: as §1
# [64] = target: CaBbc1
# Outline: as §1
# [65] = target: CaBem1-D1
# Outline: as §1
# [66] = target: CaBzz1-D1
# Outline: as §1
# [67] = target: CaBzz1-D2
# Outline: as §1
# [68] = target: CaCyk3
# Outline: as §1
# [69] = target: CaFus1
# Outline: as §1
# [70] = target: CaHof1
# Outline: as §1
# [71] = target: CaHse1
# Outline: as §1
# [72] = target: CaLsb1
# Outline: as §1
# [73] = target: CaLsb4
# Outline: as §1
# [74] = target: CaMyo5
# Outline: as §1
binder,measurement,setting,value
HPRFVSPRIPSRIVK,SPOT peptide array binding signal intensity,[1],428
same,SPOT peptide array binding signal intensity,[2],230
same,SPOT peptide array binding signal intensity,[3],5.75
same,SPOT peptide array binding signal intensity,[4],170
same,SPOT peptide array binding signal intensity,[5],736
same,SPOT peptide array binding signal intensity,[6],11.5
same,SPOT peptide array binding signal intensity,[7],238
same,SPOT peptide array binding signal intensity,[8],283
same,SPOT peptide array binding signal intensity,[9],21.5
same,SPOT peptide array binding signal intensity,[10],62
same,SPOT peptide array binding signal intensity,[11],73.5
same,SPOT peptide array binding signal intensity,[12],12
same,SPOT peptide array binding signal intensity,[13],147
same,SPOT peptide array binding signal intensity,[14],8.75
same,SPOT peptide array binding signal intensity,[15],820
same,SPOT peptide array binding signal intensity,[16],531
same,SPOT peptide array binding signal intensity,[17],694
same,SPOT peptide array binding signal intensity,[18],2050
same,SPOT peptide array binding signal intensity,[19],114
same,SPOT peptide array binding signal intensity,[20],27
same,SPOT peptide array binding signal intensity,[21],32.5
same,SPOT peptide array binding signal intensity,[22],510
same,SPOT peptide array binding signal intensity,[23],86.2
same,SPOT peptide array binding signal intensity,[24],820
same,SPOT peptide array binding signal intensity,[25],256
same,SPOT peptide array binding signal intensity,[26],720
same,SPOT peptide array binding signal intensity,[27],36
same,SPOT peptide array binding signal intensity,[28],180
same,SPOT peptide array binding signal intensity,[29],19
same,SPOT peptide array binding signal intensity,[30],350
same,SPOT peptide array binding signal intensity,[31],1
same,SPOT peptide array binding signal intensity,[32],4
same,SPOT peptide array binding signal intensity,[33],145
same,SPOT peptide array binding signal intensity,[34],15.8
same,SPOT peptide array binding signal intensity,[35],295
same,SPOT peptide array binding signal intensity,[36],318
same,SPOT peptide array binding signal intensity,[37],1380
same,SPOT peptide array binding signal intensity,[38],2670
same,SPOT peptide array binding signal intensity,[39],49
same,SPOT peptide array binding signal intensity,[40],78.5
same,SPOT peptide array binding signal intensity,[41],32
same,SPOT peptide array binding signal intensity,[42],254
same,SPOT peptide array binding signal intensity,[43],1.5
same,SPOT peptide array binding signal intensity,[44],11
FYHRPAPKPPVTKKV,SPOT peptide array binding signal intensity,[45],250
same,SPOT peptide array binding signal intensity,[46],123
same,SPOT peptide array binding signal intensity,[47],68
same,SPOT peptide array binding signal intensity,[48],89
same,SPOT peptide array binding signal intensity,[49],65
same,SPOT peptide array binding signal intensity,[50],6
same,SPOT peptide array binding signal intensity,[51],≤ 0
same,SPOT peptide array binding signal intensity,[52],3
same,SPOT peptide array binding signal intensity,[53],≤ 0
same,SPOT peptide array binding signal intensity,[54],138
same,SPOT peptide array binding signal intensity,[55],≤ 0
same,SPOT peptide array binding signal intensity,[56],38.8
same,SPOT peptide array binding signal intensity,[57],1040
same,SPOT peptide array binding signal intensity,[58],1.33
same,SPOT peptide array binding signal intensity,[59],≤ 0
same,SPOT peptide array binding signal intensity,[60],≤ 0
same,SPOT peptide array binding signal intensity,[61],6.5
same,SPOT peptide array binding signal intensity,[62],281
same,SPOT peptide array binding signal intensity,[63],269
same,SPOT peptide array binding signal intensity,[64],454
same,SPOT peptide array binding signal intensity,[65],364
same,SPOT peptide array binding signal intensity,[66],2440
same,SPOT peptide array binding signal intensity,[67],529
same,SPOT peptide array binding signal intensity,[68],10.5
same,SPOT peptide array binding signal intensity,[69],≤ 0
same,SPOT peptide array binding signal intensity,[70],≤ 0
same,SPOT peptide array binding signal intensity,[71],≤ 0
same,SPOT peptide array binding signal intensity,[72],3
same,SPOT peptide array binding signal intensity,[73],≤ 0
same,SPOT peptide array binding signal intensity,[74],8
same,SPOT peptide array binding signal intensity,[1],843
same,SPOT peptide array binding signal intensity,[2],3
same,SPOT peptide array binding signal intensity,[3],≤ 0
same,SPOT peptide array binding signal intensity,[4],≤ 0
same,SPOT peptide array binding signal intensity,[5],105
same,SPOT peptide array binding signal intensity,[6],45.2
same,SPOT peptide array binding signal intensity,[7],87.5
same,SPOT peptide array binding signal intensity,[8],330
same,SPOT peptide array binding signal intensity,[9],4
same,SPOT peptide array binding signal intensity,[10],678
same,SPOT peptide array binding signal intensity,[11],39
same,SPOT peptide array binding signal intensity,[12],≤ 0
same,SPOT peptide array binding signal intensity,[13],≤ 0
same,SPOT peptide array binding signal intensity,[14],≤ 0
same,SPOT peptide array binding signal intensity,[15],≤ 0
same,SPOT peptide array binding signal intensity,[16],32.5
same,SPOT peptide array binding signal intensity,[17],106
same,SPOT peptide array binding signal intensity,[18],53
same,SPOT peptide array binding signal intensity,[19],3
same,SPOT peptide array binding signal intensity,[20],284
same,SPOT peptide array binding signal intensity,[21],459
same,SPOT peptide array binding signal intensity,[22],1680
same,SPOT peptide array binding signal intensity,[23],530
same,SPOT peptide array binding signal intensity,[24],12.8
same,SPOT peptide array binding signal intensity,[25],12
same,SPOT peptide array binding signal intensity,[26],238
same,SPOT peptide array binding signal intensity,[27],475
same,SPOT peptide array binding signal intensity,[28],50.5
same,SPOT peptide array binding signal intensity,[29],19.2
same,SPOT peptide array binding signal intensity,[30],647
same,SPOT peptide array binding signal intensity,[31],2.5
same,SPOT peptide array binding signal intensity,[32],2
same,SPOT peptide array binding signal intensity,[33],12.5
same,SPOT peptide array binding signal intensity,[34],≤ 0
same,SPOT peptide array binding signal intensity,[35],≤ 0
same,SPOT peptide array binding signal intensity,[36],≤ 0
same,SPOT peptide array binding signal intensity,[37],8
same,SPOT peptide array binding signal intensity,[38],54
same,SPOT peptide array binding signal intensity,[39],132
same,SPOT peptide array binding signal intensity,[40],9
same,SPOT peptide array binding signal intensity,[41],6
same,SPOT peptide array binding signal intensity,[42],9.33
same,SPOT peptide array binding signal intensity,[43],≤ 0
same,SPOT peptide array binding signal intensity,[44],≤ 0
